Compound activity from PubChem BioAssay.
Mcl-1 Bim block – inhibitors of Bim-Mcl-1 interaction, human | AID 1009 | inhibition, % at 10 µM | Bead-based flow cytometry, Bim peptide-Mcl-1 binding | Q07820 | 190,000 tested, 0.1% active; in the data active = inhibition above about 40%
Target sequence (Q07820 whole entry, looked up): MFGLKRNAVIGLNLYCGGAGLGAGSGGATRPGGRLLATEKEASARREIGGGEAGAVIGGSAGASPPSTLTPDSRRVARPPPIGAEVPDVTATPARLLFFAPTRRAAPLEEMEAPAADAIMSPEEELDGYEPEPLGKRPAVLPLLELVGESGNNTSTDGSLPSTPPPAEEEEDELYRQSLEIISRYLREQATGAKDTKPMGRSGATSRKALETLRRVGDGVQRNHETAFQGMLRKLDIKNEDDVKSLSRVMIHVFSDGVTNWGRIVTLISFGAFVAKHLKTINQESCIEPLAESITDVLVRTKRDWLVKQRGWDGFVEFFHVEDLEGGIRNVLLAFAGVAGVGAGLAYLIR
Arbovirus inh – arbovirus infection inhibition; arbovirus infection cell-based antiviral screen; inhibition, % at 10 µM; 200,000 tested, 0.37% active; AID 1251; in the data active = inhibition above about 30%
14-3-3 Bad inh – disrupts binding of bovine 14-3-3 zeta to phospho-Bad peptide | TR-FRET 14-3-3zeta/Dy647-pBad peptide displacement, 1 h | inhibition, % at 21.7 µM | 220,000 tested, 0.71% active;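 active = inhibition above about 70%, limit read from the data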
Target sequence (P63103 whole entry, looked up): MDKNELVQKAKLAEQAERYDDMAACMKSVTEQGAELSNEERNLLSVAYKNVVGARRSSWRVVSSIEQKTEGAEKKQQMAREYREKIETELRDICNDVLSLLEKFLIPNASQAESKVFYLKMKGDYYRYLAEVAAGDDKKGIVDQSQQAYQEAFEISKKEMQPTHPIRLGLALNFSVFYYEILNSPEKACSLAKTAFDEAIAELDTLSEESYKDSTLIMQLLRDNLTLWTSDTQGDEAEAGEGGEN
Mcl1-Noxa inh – disrupts binding of human Mcl-1 to Noxa peptide; Q07820; AID 1022; 220,000 tested, 1.5% active; TR-FRET Mcl-1/Noxa peptide binding, 2 h; inhibition, % at 21.7 µM;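 active = compounds that cut the protein-peptide binding signal by more than 50% relative to plate controls in a single-dose test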;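 note: His-tagged Mcl-1 with rhodamine Noxa BH3 peptide and terbium anti-His antibody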
Mcl1-Bid inh – disrupts binding of human Mcl-1 to Bid peptide. AID 1021. 220,000 tested, 0.97% active. Q07820. inhibition, % at 21.7 µM. TR-FRET Mcl-1/Bid-Dy647 peptide binding, 1536-well;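 active = compounds that cut the binding signal by more than half at the single screening dose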;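 note: His-tagged Mcl-1 with europium anti-His antibody binding Bid BH3 peptide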
A number is an active result; i = inactive; nt = no result given; ! = a repeat was not active; [ ] = dose if it differs, or a comment. Rows were chosen to be rich in hits. Some 3% of all compounds tested hit in one or more screens of this group.

SMILES | Mcl-1 Bim block | Arbovirus inh | 14-3-3 Bad inh | Mcl1-Noxa inh | Mcl1-Bid inh
S=c1[nH]nc(-c2cc(-c3ccccc3)n[nH]2)n1/N=C/c1ccc(Br)s1 | nt | nt | i | 70 | i
CCN(CC)c1cc(C)c2cc(NC(=O)c3ccc(Br)o3)ccc2n1 | i | i | i | 60.5 | i
CCOC(=O)C1CCN(c2c(NCCCN3CCCCC3)c(=O)c2=O)CC1 | nt | nt | i | i | i
COC(=O)NNC(=S)NCc1ccccc1 | i | i | i | i | i
C/C=C/C=C/C(=O)N1CC2(CC(c3cccc(NC(=O)/C=C/C)c3)=NO2)C[C@@H]1C(N)=O (some centres undefined) | nt | nt | i | i | i
COc1ccc(CCn2c(=N)c(C(=O)NCc3ccco3)cc3c(=O)n4ccccc4nc32)cc1 | i | i | i | 68.4 | i
NCC(c1ccccc1)c1c[nH]c2ccccc12 (centres undefined) | 47 | i | i | i | i
COc1ccc2c(c1)O[C@@H](c1ccc3c(c1)OCO3)[C@H](OC(=O)Nc1cc(OC)c(OC)c(OC)c1)C2=O | i | i | i | i | i
O=C(OCc1cc(=O)n2c(n1)sc1ccccc12)c1ccc(O)cc1O | i | i | i | i | i
CC(C)S(=O)(=O)C1=NSC2=NC(=O)/C(=C\c3ccc(-c4cccc(C(=O)O)c4)o3)C(=N)N21 | i | 30 | i | i | i
O=C(CC(C(=O)O)c1ccccc1)Nc1cccc2ccccc12 (centres undefined) | i | i | i | i | i
Cc1c(CCOC(=O)c2cccc([N+](=O)[O-])c2)sc[n+]1CC(=O)c1ccccc1 | i | i | i | i | i
CC(C)(C)c1ccc(NC(=O)c2ccsc2)cc1 | nt | nt | i | i | i
CCCCNc1nc(=S)n(-c2ccccc2)c(C)c1C(C)=O | i | i | i | i | i
CC1(C)CC(=O)C(C(=O)C2CCN(S(=O)(=O)c3ccccc3)CC2)C(=O)C1 | i | i | 71.1 | i | i
O=C(c1ccco1)N1C(=O)c2cccc3c(S(=O)(=O)N4CCCC4)ccc1c23 | i | i | i | 61.1 | 78.2
CCCCCCc1cc2cc(C(=O)Nc3ccccc3OC)c(=O)oc2cc1O | i | 80 | i | i | i
CCOC(=O)C1CCCN(C(=O)CSCc2ccccc2)C1 (centres undefined) | i | i | 84 | i | i
CCOC(=O)c1sc(N2N=C(C)C(N=Nc3cccc(C)c3)C2=O)nc1C (centres undefined) | nt | nt | 97.4 | i | 86.5
CC(C)COc1cccc(C(=O)NC(=S)Nc2cccc(NC(=O)c3ccccc3Cl)c2)c1 | i | i | i | i | i
COc1cc(/C=C2/SC(=S)NC2=O)ccc1OS(=O)(=O)c1ccc(C)cc1 | i | i | i | 98 | 82
O=C(N/C(=C\c1ccc(Br)cc1)C(=O)N1CCCC1)c1ccccc1F | i | i | i | i | i
Cc1sc2nc3c4ccccc4c(NCc4ccco4)nn3c(=O)c2c1C | i | i | i | 67 | i
CCc1nnc(NS(=O)(=O)c2ccc(N=CC3=C(O)CC(C)(C)CC3=O)cc2)s1 | 44.0 | i | i | i | i
N/C(=N\c1nc2c(c(=O)[nH]1)CCC2)Nc1ccccc1 | i | i | i | i | i
SMILES | Mcl-1 Bim block | Arbovirus inh | 14-3-3 Bad inh | Mcl1-Noxa inh | Mcl1-Bid inh
CCOc1cccc2sc(Cl)nc12 | i | i | i | i | i
Cc1nc(NCc2ccccn2)c2ccccc2n1 | i | i | 70 | i | i
CCOc1ccc(Nc2ncnc3c2cnn3Cc2ccccc2)cc1 | i | i | 80.3 | i | i
O=c1cc(CO)oc(C(Nc2ccccn2)c2ccccc2Cl)c1O (centres undefined) | i | i | i | i | i
COC(=O)COc1ccc(S(=O)(=O)Nc2cc([N+](=O)[O-])ccc2C)cc1 | i | i | i | i | i
N#Cc1c(NC(=O)c2ccccc2Cl)n(Cc2ccccc2)c2nc3ccccc3nc12 | i | i | i | 70 | i
CCOC(=O)CSC1=N/C(=C\c2ccc(OC)c(OC)c2)C(=O)N1C | i | i | 74[fluorescence artefact?] | i | i
CCOc1ccc(N/C(=C(/C(Cl)=C(Cl)Cl)[N+](=O)[O-])n2cncn2)cc1 | i | i | i | i | 77
COc1ccc(N=C2S/C(=C\c3ccc(OCC(=O)O)cc3)C(=O)N2CCc2c[nH]c3ccccc23)cc1 | i | 46 | i | 70 | i
COc1cccc2c1C(CO)N1C(C#N)C3CC(C(=O)O)C(C1C2)N3C (centres undefined) | nt | nt | i | i | i
Cc1c(-c2ccnc3cc(C(=O)O)nn23)cnn1C | i | i | i | i | i
O=S(=O)(NCc1ccccc1)c1cccc(S(=O)(=O)N2CCOCC2)c1 | i | i | i | i | 81
Cc1ccccc1Nc1nnc(SCC(=O)NCc2ccco2)s1 | i | i | i | 61 | i
CN1CCN(C(=S)NC(=O)c2ccc(Cl)cc2)CC1 | i | 81 | i | 68 | i
O=C(O)c1ccc(CS(=O)(=O)Cc2ccccc2F)o1 | i | i | i | i | 92
c1ccc(-c2nn3c(Cn4nnc5ccccc54)nnc3s2)nc1 | i | i | i | 55 | i
O=C(COC(=O)CCCN=C1NS(=O)(=O)c2ccccc21)NC(=O)NC1CCCC1 | 102 | i | i | i | i
O=C(CN1CCN(c2ccc(O)cc2)CC1)NC(=O)NCc1ccco1 | i | i | i | 52 | i
Cc1csc(NC(=O)C2CCN(C(=O)c3ccccc3C)CC2)n1 | i | i | i | i | i
NS(=O)(=O)c1ccc(N=Nc2ccc(=O)[nH]c2O)cc1 | nt | nt | 73 | 63 | i
Cc1nc(N)sc1-c1csc(Nc2ncccn2)n1 | i | i | 89 | 87 | 91
Cc1cccc(NC(=S)c2nc3ccccc3s2)c1 | i | i | i | i | 103.2
COc1ccc2c(c1)OC1=C(C(=O)CCC1)C2C1=C(O)CCCC1=O (centres undefined) | i | i | 73 | i | i
CC1(C)CC(=O)C(C=Nc2ccc(O)cc2)=C(O)C1 | i | i | i | i | i
O=C(Nc1nnc(SCc2c(Cl)cccc2Cl)s1)c1ccc2ncsc2c1 | i | i | 92.6 | i | i
SMILES | Mcl-1 Bim block | Arbovirus inh | 14-3-3 Bad inh | Mcl1-Noxa inh | Mcl1-Bid inh
O=C(Nc1ccccc1)c1[nH]ncc1[N+](=O)[O-] | i | i | i | i | i
CCOC(=O)CCNCc1ccc(OC)c(OC)c1 | nt | nt | i | 54 | i
CC1CCCCC1NCC(=O)NCc1ccc(F)cc1 (centres undefined) | i | i | i | i | 58
C=CCN(C(=O)CNC(=O)c1cccs1)C(C(=O)NC1CCCCC1)c1cccnc1 (centres undefined) | i | i | i | i | i
C=C(C)C(=O)Nc1cccc(C2=NOC3(C2)C[C@H](C(N)=O)N(C(=O)c2ccccc2C(=O)c2ccccc2)C3)c1 (some centres undefined) | nt | nt | i | 71 | i
COc1c(-c2ccc(O)cc2)oc2cc(O)cc(O)c2c1=O | nt | nt | i | i | i
COc1cccc(-n2c(C)cc(/C=C3/C(=N)N4C(=NC3=O)SN=C4S(C)(=O)=O)c2C)c1 | i | 40.1 | i | i | i
Fc1ccccc1-c1nc(NCc2ccccc2)c2ccccc2n1 | nt | nt | i | i | i
CC(=O)c1ccc(N2CCN(C(=O)CCCn3c(=S)[nH]c4cc5c(cc4c3=O)OCO5)CC2)cc1 | i | i | i | i | 55
CN1CCc2cc(Cl)c(O)cc2[C@@H](c2ccccc2)C1 | i | i | i | i | i
CC1CCCN(C(=O)CSc2nnc(-c3ccncc3)n2C)C1 (centres undefined) | i | i | i | i | i
CCOC(=O)C1=C(C)NC(C)=C(C(=O)OCC)C1C(=O)OCC(=O)N(CC)C1CCS(=O)(=O)C1 (centres undefined) | i | i | i | i | i
CCOC(=O)C1CCCN(CC(=O)NC2CC2)C1 (centres undefined) | i | i | 77 | i | i
COc1ccc(CC(=O)NNC(=O)CSc2ccc(C)cc2)cc1 | i | i | i | i | i
